# Experimental data taken from ChEMBL document CHEMBL4513216, “Probing the Open Global Health Chemical Diversity Library for Multistage-Active Starting Points for Next-Generation Antimalarials” (ACS Infect Dis, 2020).
# The whole screen tested about 65,000 compounds, of which about 2,100 (3.2%) showed an effect of 50% or more. The median lay at about -52%. The sample holds strong results, similar compounds and a random draw of the others, so the mix is not that of the screen.
# System: Plasmodium falciparum
# Assay: Screen against P. falciparum Asexual Blood Stage (ABS), at 5uM
# Type: functional, Dd2
# Details: tested at 5 uM
row,SMILES,INHIBITION
1,c1cc(COC[C@]23COC[C@H]2CN(Cc2ccncc2)C3)ccn1,-118%
2,CC(Cn1cncn1)NCCN1CCc2ccccc21 (configuration not stated),-71.4%
3,COCCN1CCO[C@H]2CN(Cc3cccc(C)n3)C[C@H]21,-18.3%
4,Nc1cc(-c2c[nH]nc2C2CCCN2CCCc2ccccc2)ccn1 (configuration not stated),77.3%
5,C1CCC(c2nc3c(c(N4CCN5CCCC5C4)n2)CCNCC3)C1 (configuration not stated),77.4%
6,CO[C@H]1COCCN(Cc2c[nH]c3ccccc23)C1,-48.4%
7,c1ccc(CN2CCOCC3(CCN(C4CCOCC4)C3)C2)cc1 (configuration not stated),82.2%
8,CC(C)N1CCC2(CCCN(c3nccc(C(F)(F)F)n3)C2)CC1,81.9%
9,O=C(N[C@@H]1CN(Cc2ccccn2)[C@@H]2COC[C@@H]21)C1CCC1,-89.5%
10,COCCN1CC[C@]2(CN(Cc3cccnc3)C[C@H]2C)C1=O,25.1%
11,O=C(C1CC1)N1CCc2c(ncnc2N2CCN3CCCC3C2)C1 (configuration not stated),-21.1%
12,Clc1ccccc1C1(c2ccnc(C3CC3)n2)CCNCC1,73.5%
13,CC(C)n1ccnc1C1CCCN(c2ccnc3ccccc23)C1 (configuration not stated),84%
14,CCC(O)CN1CCN(C(=O)Cc2nc(-c3ccco3)oc2C)CC1 (configuration not stated),-62.9%
15,c1ccc(Cn2cccn2)c(CN2CCC3(CCCNC3)C2)c1 (configuration not stated),85%
16,COc1cccc(C2=CCN(CCN3CCOC3=O)CC2)c1,-8.54%
17,Cc1cnc(N2CCN(C)c3ncccc3C2)nc1,-91.5%
18,CNCc1cn(C[C@H]2C[C@@H]3CCN2C[C@@H]3C(=O)NC2CCCCC2)nn1,-152%
19,CC(C)c1nc(CNCC2CCCN2c2cccnn2)cs1 (configuration not stated),71.1%
20,O=S(=O)(NC[C@H]1C[C@@H]2CCN1C[C@@H]2CN1CCOCC1)c1ccccc1,-71.9%
21,CC(C)N1CCC(N(C)c2ccnc(N(C)C)n2)CC1,39.1%
22,CNC(=O)CN1CCO[C@H]2CN(CC3CC3)C[C@H]21,-76.5%
23,CSc1cccc(CN(C)C(=O)c2cccc(C3CCCNC3)c2)c1 (configuration not stated),77.5%

row,SMILES,INHIBITION
1,Cc1noc(C)c1CN1CCO[C@H]2CN(Cc3cccnc3)C[C@H]21,0.607%
2,Cc1n[nH]c2c1C(c1ccc(Br)cc1)SCC(=O)N2 (configuration not stated),-33.1%
3,c1ccc(C2CCN(c3ncnc4c3CCNC4)CC2)cc1,74.4%
4,O=C1N(c2cccnc2)CCC12CCCN(Cc1ccco1)C2 (configuration not stated),-5.52%
5,Cc1ncc(CNCCO)c2cc(C(=O)c3ccc(Br)cc3)oc12,89.3%
6,COc1ccc(OC)c(C2SCC(=O)Nc3n[nH]cc32)c1 (configuration not stated),-130%
7,Cc1nc(Nc2ccc(Cl)cn2)sc1C(=O)NCCCN1CCCCC1,81.4%
8,CN(c1ncccc1C#N)C1CCN(CCc2ccccn2)CC1,20.6%
9,O=C(NCC1CCC2(CCNCC2)O1)C1CC1 (configuration not stated),47.7%
10,C[C@@H]1CN(Cc2ccco2)CCN1C(=O)Cc1ccccc1F,-154%
11,CCOc1ccc(CNCCCn2ccnc2)cc1Cl,87.7%
12,COCCCN1CCCCC12CC(=O)N(Cc1ccccn1)C2 (configuration not stated),-98.8%
13,Cn1cc(CN2CCN3C[C@H](Oc4cccnc4)C[C@H]3C2)cn1,-50.7%
14,O=S1(=O)N(c2ccccc2)C[C@@H](O)[C@]12CCNC2,-3.43%
15,CS(=O)(=O)N1CCOCC2(CN(Cc3ccccn3)CCO2)C1 (configuration not stated),-46.3%
16,O=C(N[C@H]1CN[C@H]2CCCO[C@H]21)c1cscn1,-37.2%
17,COC[C@H]1CC[C@@H]2[C@@H](CCN2Cc2ccco2)O1,-128%
18,Cc1cccc(CN2CCN3C[C@H](Oc4cncnc4)C[C@H]3C2)n1,-87%
19,CCN(CC)C[C@H]1CN2CC[C@H]1C[C@@H]2CNC(=O)Nc1ccsc1,8.11%
20,Cn1cc(CN2CCCC(CCc3c(F)cccc3F)C2)cn1 (configuration not stated),79.3%
21,Cc1cccc(CN2CCO[C@H]3[C@H](Oc4ccccn4)CC[C@@H]32)n1,-7.66%
22,CCCN(C)CC1CCN(c2ccc(Br)c(C)n2)C1 (configuration not stated),73.7%
23,CC(C)c1ccccc1OCCNC(=O)N1CCC2(CC1)OCCO2,-63.2%

row,SMILES,INHIBITION
1,CCn1nc(C)c(CN2CCNCC2)c1C,-86.35%
2,N[C@H]1CN(CCCOc2ccccc2)C[C@@H]1C1CC1,86.8%
3,CC[C@H]1CN2CC[C@H]1C[C@@H]2CNCc1ccc(OC)cc1,7%
4,N#Cc1ccc(CNCC2(c3ccccc3)CCOCC2)cc1,83%
5,c1ccc(N2CC[C@@H]3CN(Cc4ccncc4)CCO[C@@H]3C2)cc1,-57.3%
6,O=C(CN(C1=NCCCCC1)c1ccc(Cl)cc1)c1ccccc1,75.5%
7,Cc1nc(CC(=O)N2CCN(C)CC2c2ccccc2)cs1 (configuration not stated),-76.9%
8,Cc1ccc(CN2CC[C@]3(C[C@H](OCc4ccccn4)CO3)C2)o1,22.1%
9,O=C(Cc1ccccc1)N1CCN(CC(O)c2ccc(F)cc2)CC1 (configuration not stated),-118%
10,Cc1ccccc1C1(C(=O)NCCN2CCCC(C)C2)CCOCC1 (configuration not stated),88.1%
11,O=C(c1c[nH]c(=O)c(Cl)c1)N1C[C@H]2CC[C@@H](C1)N(CC1CCC1)C2,-110%
12,c1ccc(C[C@H]2CN(C3CCOCC3)CC[C@H]2OCC2CC2)cc1,74.9%
13,CO[C@@H]1CCN(S(=O)(=O)c2cccnc2)[C@@H]2CN(CC3CC3)C[C@@H]21,-23.6%
14,CC(C)c1nccc([C@@H]2C[C@@H]3CCN(Cc4ccoc4)C[C@H]3O2)n1,-35%
15,Clc1ccccc1CNC(Cn1cncn1)c1ccccc1 (configuration not stated),-8.41%
16,c1cncc(OC[C@]23COC[C@H]2CN(Cc2cccs2)C3)c1,-51.7%
17,O=C1[C@H]2CN(Cc3ccoc3)C[C@H]2CN1Cc1cccnc1,-10%
18,CN1CCN(C(=O)c2cn(Cc3ccccc3)c3ncccc23)CC1,-70.4%
19,COCCN1CCN(c2cccc(C)n2)Cc2ccc(C)nc21,-14.7%
20,O=C1CO[C@@H]2CN(Cc3ccsc3)C[C@H]2N1Cc1ccncc1,-56.6%
21,Fc1cnc(N2C[C@H]3CN(Cc4cccc(F)c4)C[C@H]3C2)nc1,21.5%
